Shiga toxin inh: blocks Shiga toxin action in Vero cells; inhibition, % at 38.7 µM; 290,000 compounds, 9.2% hits; Vero cells, Shiga toxin protein synthesis inhibition reporter; AID 2315; in the data active = inhibition mostly above about 28%, no sharp cut-off; inactive = mostly below about 43%
Vaccinia mCherry: vaccinia inhibition (mCherry reporter) | Vaccinia virus mCherry reporter infection, fluorescence | Potency, µM (doses to about 36.5 µM), usual class: inhibitors | 310,000 compounds, 0.63% hits; calls by dose curve; tested in A549 cells; note: nearly all actives have a fitted effect of over 35% in size
LASV entry inh: inhibitors of Lassa virus binding or cell entry; Lassa virus pseudotype entry inhibition, cell reporter; Potency, µM (highest dose often 37.9 µM), usual class: inhibitors; 300,000 compounds, 1.2% hits; AID 540256; calls by dose curve; tested in HEK293 cells; note: nearly all actives have a fitted effect of over 50% in size
VACV Venus inh: vaccinia inhibition (Venus reporter) | AID 720580 | Vaccinia virus Venus reporter expression, fluorescence | 330,000 compounds, 0.46% hits | Potency, µM (doses to about 36.5 µM), hits mostly inhibitors; calls by dose curve; tested in A549 cells; note: nearly all actives have a fitted effect of over 30% in size
Cycloheximide cs: counter-screen for Shiga toxin inhibitors: cycloheximide protein synthesis inhibition; cell reporter, cycloheximide protein synthesis inhibition counterscreen; max response, %; 300,000 compounds, 12% hits; in the data active = max response mostly above about 13%, no sharp cut-off; inactive = mostly below about 14%; note: read at 38.3 µM for the half of the compounds with a filed dose
Marburg entry inh: inhibitors of Marburg virus binding or cell entry | AID 540276 | 300,000 compounds, 1.8% hits | Potency, µM (top dose mostly 37.8 µM), most hits filed as inhibitors | Marburg virus pseudotyped entry inhibition, cell reporter; calls by dose curve; tested in HEK293 cells
Large screens that a line does not name were inactive. This excerpt belongs to a sample that is enriched for hits.

CCCC(=O)NC(NC(=S)Nc1ccc(S(N)(=O)=O)cc1)C(Cl)(Cl)Cl (configuration not stated)	none
COc1ccc(NC(=O)C2(C)Cc3c(-c4cccc(C(F)(F)F)c4)ccnc3O2)cc1OC (configuration not stated)	none (no result: Shiga toxin inh, LASV entry inh, Cycloheximide cs, Marburg entry inh)
CC(=O)Nc1cccc(OCc2ccc(F)cc2)c1	Marburg entry inh inconclusive
Cc1ccc(S(=O)(=O)N2C[C@@H]3[C@H]4CC[C@H](C4)[C@@H]3[C@@H](C)[C@@H]2C2CCCCC2=O)cc1 (some centres not stated)	VACV Venus inh inconclusive (no result: Shiga toxin inh, LASV entry inh, Cycloheximide cs, Marburg entry inh)
O=C(NCCc1ccc(F)cc1)Nc1ccccc1Cl	Shiga toxin inh 55.1, Cycloheximide cs 25.9
C=C(CO[C@@H]1C=C[C@@H](c2ccccc2)O[C@@H]1COC)c1ccccc1	none (no result: Shiga toxin inh, Vaccinia mCherry, LASV entry inh, VACV Venus inh, Cycloheximide cs)
O=C(/C=C/c1ccccc1Cl)c1ccc[nH]1	Shiga toxin inh 51.5, Vaccinia mCherry 12.6µM, VACV Venus inh inconclusive, Cycloheximide cs 36.3, Marburg entry inh inconclusive
C[C@@H]1COC(=O)[C@H](Cc2ccc(F)cc2)CC/C=C/C[C@@H](CC(=O)N[C@@H](CO)Cc2ccccc2)C(=O)N1	Vaccinia mCherry inconclusive (no result: Shiga toxin inh, LASV entry inh, Cycloheximide cs, Marburg entry inh)
Cc1nc(C(=O)NC2CCOCC2)sc1C1(C)CC(c2ccccc2)=NO1 (configuration not stated)	Cycloheximide cs 11 (no result: LASV entry inh, Marburg entry inh)
NS(=O)(=O)c1ccc(NC(=O)Nc2ccc3c(c2)OCO3)cc1	Shiga toxin inh 96, Cycloheximide cs 41
CCC(C)(C)n1nnnc1C(c1cc(OC)ccc1OC)N1CCN(Cc2ccccc2)CC1 (configuration not stated)	Marburg entry inh inconclusive
COc1cc(C(O)c2nc(-c3cccc4cccnc34)cs2)ccc1F (configuration not stated)	Vaccinia mCherry inconclusive (no result: Shiga toxin inh, LASV entry inh, Cycloheximide cs, Marburg entry inh)
CCOC(=O)c1c(N)sc(C(=O)Nc2ccccc2F)c1C	Cycloheximide cs 37 (no result: LASV entry inh, Marburg entry inh)
CC1CCN(c2ccc(C(F)(F)F)cc2N)CC1	Cycloheximide cs 17
NC(=O)c1ccc(-c2ccccc2F)cc1	Shiga toxin inh 41, Cycloheximide cs 17 (no result: Vaccinia mCherry, LASV entry inh, VACV Venus inh, Marburg entry inh)
CCN(CC(=O)Nc1cc(C)on1)CC(=O)Nc1ccccc1C(F)(F)F	none (no result: Shiga toxin inh, Cycloheximide cs)
Cc1ccc(CNc2ccc(N3CCOCC3)c(Cl)c2)cc1	Shiga toxin inh 30, Cycloheximide cs 22
O=C(CSc1ccc(-c2cccc([N+](=O)[O-])c2)nn1)N1CCCCC1	none
Cc1ccc(C(=O)N(Cc2cc3cccc(C)c3nc2N2CCC(O)CC2)C2CC2)cc1	none (no result: Shiga toxin inh, LASV entry inh, Cycloheximide cs, Marburg entry inh)
CC(C)(C)c1ccc(C(=O)NNC(=S)NC(=O)c2cccnc2)cc1	Shiga toxin inh 52.8, Vaccinia mCherry inconclusive, LASV entry inh inconclusive, Cycloheximide cs 23.8, Marburg entry inh inconclusive
O=C(N/N=C/c1ccccc1OC(=O)c1ccc2c(c1)OCO2)c1ccccc1	Shiga toxin inh 64, LASV entry inh inconclusive, Cycloheximide cs 21
CCc1noc(C)c1C(=O)N1CCCC(N2CCN(c3ccccc3F)CC2)C1 (configuration not stated)	none
O=C(CSCc1ccc(Cl)cc1)Nc1cc([N+](=O)[O-])ccc1O	Shiga toxin inh 46, Vaccinia mCherry inconclusive, LASV entry inh inconclusive, Marburg entry inh inconclusive
COc1ccc2c(Cl)c(C(=O)N/N=C/c3cccnc3)sc2c1	Shiga toxin inh 47, Vaccinia mCherry inconclusive, LASV entry inh inconclusive, Cycloheximide cs 20
COc1ccccc1OCC(=O)N/N=C1\CCc2ccccc21	Shiga toxin inh 92, LASV entry inh inconclusive, Cycloheximide cs 38
CCCN(CCC)c1ccc(/C=C/c2ccc3cc(OCC)ccc3n2)cc1	Shiga toxin inh 70.9, Cycloheximide cs 33.6 (no result: Vaccinia mCherry, LASV entry inh, VACV Venus inh, Marburg entry inh)
CC1CN=C(N(C(=S)Nc2ccccc2)c2cccc(C(F)(F)F)c2)S1 (configuration not stated)	Cycloheximide cs 14, Marburg entry inh inconclusive
O=C(Nc1ccc(N2CCOCC2)c(Cl)c1)c1cccc(F)c1	Shiga toxin inh 119, LASV entry inh inconclusive, Cycloheximide cs 44 (no result: Vaccinia mCherry)
CCOC(=O)N/N=C1\C[C@@H](O)[C@@H](O)[C@@H]2[C@@H]3C(=O)N(c4ccc(F)cc4F)C(=O)[C@@H]3CC[C@@H]12	none (no result: Shiga toxin inh, Vaccinia mCherry, LASV entry inh, VACV Venus inh, Cycloheximide cs)
CCOCCCNc1nc2ccccc2[nH]1	Cycloheximide cs 12 (no result: Vaccinia mCherry)
